Reference: ChEMBL document CHEMBL1961873, “Compounds: GSK PKIS; Assays: Nanosyn kinase panel” (2012)

Legend:
[1] = target: Rho-associated protein kinase 1 (Homo sapiens) (UniProt Q13464); details: at 1 µM;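 note: reported values are mean percent inhibition of ROCK1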
[2] = target: Rho-associated protein kinase 2 (Homo sapiens) (UniProt O75116); details: at 0.1 µM
[3] = target: Rho-associated protein kinase 2 (Homo sapiens) (UniProt O75116); details: at 1 µM
[4] = target: Ribosomal protein S6 kinase alpha-1 (Homo sapiens) (UniProt Q15418); details: at 0.1 µM
Ribosomal protein S6 kinase alpha-1 (Homo sapiens), sequence (Q15418 whole entry): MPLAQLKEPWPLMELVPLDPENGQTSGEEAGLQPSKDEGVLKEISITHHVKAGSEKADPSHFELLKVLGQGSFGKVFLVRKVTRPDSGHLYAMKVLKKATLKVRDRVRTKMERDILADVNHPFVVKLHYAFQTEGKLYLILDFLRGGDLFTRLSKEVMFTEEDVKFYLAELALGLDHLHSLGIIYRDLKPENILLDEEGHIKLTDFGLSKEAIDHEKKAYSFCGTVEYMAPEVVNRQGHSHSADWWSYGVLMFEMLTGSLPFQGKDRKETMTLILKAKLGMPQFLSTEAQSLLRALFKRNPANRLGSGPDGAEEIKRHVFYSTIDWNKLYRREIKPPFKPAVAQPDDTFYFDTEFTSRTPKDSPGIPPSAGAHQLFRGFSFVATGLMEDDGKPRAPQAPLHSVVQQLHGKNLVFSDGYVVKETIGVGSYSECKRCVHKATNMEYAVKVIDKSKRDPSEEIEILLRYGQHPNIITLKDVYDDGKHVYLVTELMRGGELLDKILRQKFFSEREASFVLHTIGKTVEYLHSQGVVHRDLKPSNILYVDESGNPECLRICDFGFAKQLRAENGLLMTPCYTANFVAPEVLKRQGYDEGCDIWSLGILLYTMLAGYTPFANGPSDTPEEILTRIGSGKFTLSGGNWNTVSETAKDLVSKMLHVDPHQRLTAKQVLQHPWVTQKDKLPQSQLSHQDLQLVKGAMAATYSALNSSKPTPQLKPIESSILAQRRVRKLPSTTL

[5] = target: Ribosomal protein S6 kinase alpha-1 (Homo sapiens) (UniProt Q15418); details: at 1 µM
[6] = target: Ribosomal protein S6 kinase alpha-3 (Homo sapiens) (UniProt P51812); details: at 0.1 µM
Ribosomal protein S6 kinase alpha-3 (Homo sapiens), sequence (P51812 whole entry): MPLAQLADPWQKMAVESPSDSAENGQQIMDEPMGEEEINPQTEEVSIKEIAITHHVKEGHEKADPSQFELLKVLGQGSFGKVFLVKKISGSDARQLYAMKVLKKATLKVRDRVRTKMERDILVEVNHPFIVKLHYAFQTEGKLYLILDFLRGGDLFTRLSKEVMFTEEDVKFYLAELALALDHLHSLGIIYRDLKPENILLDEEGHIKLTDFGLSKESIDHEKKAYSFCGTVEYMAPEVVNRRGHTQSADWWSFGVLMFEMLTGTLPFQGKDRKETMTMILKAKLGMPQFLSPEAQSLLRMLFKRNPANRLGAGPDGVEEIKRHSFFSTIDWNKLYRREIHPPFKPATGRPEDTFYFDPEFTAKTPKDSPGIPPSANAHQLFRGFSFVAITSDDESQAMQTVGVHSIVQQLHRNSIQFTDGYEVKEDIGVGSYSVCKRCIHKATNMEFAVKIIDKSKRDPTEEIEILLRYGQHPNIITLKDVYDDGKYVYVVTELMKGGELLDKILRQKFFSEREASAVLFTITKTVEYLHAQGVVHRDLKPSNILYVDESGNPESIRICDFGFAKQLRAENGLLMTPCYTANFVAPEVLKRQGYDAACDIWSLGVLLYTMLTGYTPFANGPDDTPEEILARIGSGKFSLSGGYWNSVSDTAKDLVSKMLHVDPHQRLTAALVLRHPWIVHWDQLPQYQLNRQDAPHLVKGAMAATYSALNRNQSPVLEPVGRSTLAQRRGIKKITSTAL

[7] = target: Ribosomal protein S6 kinase alpha-3 (Homo sapiens) (UniProt P51812); details: at 1 µM
[8] = target: Ribosomal protein S6 kinase alpha-2 (Homo sapiens) (UniProt Q15349); details: at 0.1 µM
Ribosomal protein S6 kinase alpha-2 (Homo sapiens), sequence (Q15349 whole entry): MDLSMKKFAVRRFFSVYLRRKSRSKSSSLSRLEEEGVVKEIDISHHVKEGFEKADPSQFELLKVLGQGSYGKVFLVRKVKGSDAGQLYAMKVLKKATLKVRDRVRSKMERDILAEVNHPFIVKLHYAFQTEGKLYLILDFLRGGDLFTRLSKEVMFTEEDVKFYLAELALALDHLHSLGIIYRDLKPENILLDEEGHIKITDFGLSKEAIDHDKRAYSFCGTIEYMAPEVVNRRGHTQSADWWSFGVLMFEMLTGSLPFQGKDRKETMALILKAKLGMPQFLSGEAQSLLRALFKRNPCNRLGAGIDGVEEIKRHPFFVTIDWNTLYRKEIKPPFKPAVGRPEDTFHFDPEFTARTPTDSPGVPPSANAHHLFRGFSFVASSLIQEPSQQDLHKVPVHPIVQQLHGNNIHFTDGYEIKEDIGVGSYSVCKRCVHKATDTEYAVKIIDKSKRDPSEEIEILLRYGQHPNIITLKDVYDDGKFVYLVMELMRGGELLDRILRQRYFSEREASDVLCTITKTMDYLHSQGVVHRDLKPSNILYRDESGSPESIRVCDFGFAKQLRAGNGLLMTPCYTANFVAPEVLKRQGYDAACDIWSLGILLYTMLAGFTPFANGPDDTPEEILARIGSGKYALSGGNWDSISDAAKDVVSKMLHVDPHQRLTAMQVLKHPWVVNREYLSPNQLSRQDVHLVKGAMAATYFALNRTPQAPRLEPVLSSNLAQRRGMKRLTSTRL

[9] = target: Ribosomal protein S6 kinase alpha-2 (Homo sapiens) (UniProt Q15349); details: at 1 µM
[10] = target: Ribosomal protein S6 kinase alpha-6 (Homo sapiens) (UniProt Q9UK32); details: at 0.1 µM
[11] = target: Ribosomal protein S6 kinase alpha-6 (Homo sapiens) (UniProt Q9UK32); details: at 1 µM
[12] = target: T1, Serine/threonine-protein kinase Sgk1 (Homo sapiens) (UniProt O00141); details: at 0.1 µM
T1 sequence (whole entry): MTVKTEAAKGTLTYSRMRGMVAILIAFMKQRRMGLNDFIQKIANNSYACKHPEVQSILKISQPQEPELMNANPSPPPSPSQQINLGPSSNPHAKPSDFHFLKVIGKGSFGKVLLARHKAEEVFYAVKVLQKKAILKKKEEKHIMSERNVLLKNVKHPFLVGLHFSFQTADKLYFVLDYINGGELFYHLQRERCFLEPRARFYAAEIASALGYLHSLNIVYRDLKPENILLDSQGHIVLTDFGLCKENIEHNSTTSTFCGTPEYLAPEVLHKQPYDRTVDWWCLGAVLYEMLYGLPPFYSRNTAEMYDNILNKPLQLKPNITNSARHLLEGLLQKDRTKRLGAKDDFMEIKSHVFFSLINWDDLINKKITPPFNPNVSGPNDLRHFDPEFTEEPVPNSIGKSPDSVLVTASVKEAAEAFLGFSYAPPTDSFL

[13] = target: T1, Serine/threonine-protein kinase Sgk1 (Homo sapiens); details: at 1 µM
[14] = target: T2, Serine/threonine-protein kinase Sgk2 (Homo sapiens) (UniProt Q9HBY8); details: at 0.1 µM
T2 sequence (whole entry): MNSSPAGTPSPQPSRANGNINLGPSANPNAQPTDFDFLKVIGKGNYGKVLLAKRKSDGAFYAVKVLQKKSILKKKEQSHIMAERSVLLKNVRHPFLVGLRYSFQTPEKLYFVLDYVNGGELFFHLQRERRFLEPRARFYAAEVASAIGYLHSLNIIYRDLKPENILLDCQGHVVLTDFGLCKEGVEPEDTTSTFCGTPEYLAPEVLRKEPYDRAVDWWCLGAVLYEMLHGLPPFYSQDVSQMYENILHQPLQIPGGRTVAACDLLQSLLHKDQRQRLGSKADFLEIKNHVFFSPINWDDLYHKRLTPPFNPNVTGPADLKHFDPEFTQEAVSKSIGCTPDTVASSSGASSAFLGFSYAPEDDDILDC

[15] = target: T2, Serine/threonine-protein kinase Sgk2 (Homo sapiens); details: at 1 µM
[16] = target: T3, Serine/threonine-protein kinase Sgk3 (Homo sapiens) (UniProt Q96BR1); details: at 0.1 µM
T3 sequence (whole entry): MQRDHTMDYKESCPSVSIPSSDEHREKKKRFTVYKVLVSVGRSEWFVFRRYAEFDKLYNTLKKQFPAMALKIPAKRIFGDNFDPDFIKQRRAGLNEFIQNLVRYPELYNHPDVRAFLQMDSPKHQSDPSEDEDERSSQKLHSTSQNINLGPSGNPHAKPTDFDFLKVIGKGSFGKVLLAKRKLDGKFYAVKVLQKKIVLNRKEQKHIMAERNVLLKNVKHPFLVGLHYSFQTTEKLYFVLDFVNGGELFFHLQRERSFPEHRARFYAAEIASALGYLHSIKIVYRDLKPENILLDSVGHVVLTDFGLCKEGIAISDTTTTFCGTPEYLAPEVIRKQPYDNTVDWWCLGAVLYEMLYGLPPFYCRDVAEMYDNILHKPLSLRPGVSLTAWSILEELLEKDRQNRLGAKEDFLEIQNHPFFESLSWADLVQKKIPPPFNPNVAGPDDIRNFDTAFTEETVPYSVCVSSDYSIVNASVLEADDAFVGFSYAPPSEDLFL

[17] = target: T3, Serine/threonine-protein kinase Sgk3 (Homo sapiens); details: at 1 µM
[18] = target: 5'-AMP-activated protein kinase catalytic subunit alpha-1 (Homo sapiens) (UniProt Q13131); details: at 0.1 µM
5'-AMP-activated protein kinase catalytic subunit alpha-1 (Homo sapiens), sequence (Q13131 whole entry, looked up): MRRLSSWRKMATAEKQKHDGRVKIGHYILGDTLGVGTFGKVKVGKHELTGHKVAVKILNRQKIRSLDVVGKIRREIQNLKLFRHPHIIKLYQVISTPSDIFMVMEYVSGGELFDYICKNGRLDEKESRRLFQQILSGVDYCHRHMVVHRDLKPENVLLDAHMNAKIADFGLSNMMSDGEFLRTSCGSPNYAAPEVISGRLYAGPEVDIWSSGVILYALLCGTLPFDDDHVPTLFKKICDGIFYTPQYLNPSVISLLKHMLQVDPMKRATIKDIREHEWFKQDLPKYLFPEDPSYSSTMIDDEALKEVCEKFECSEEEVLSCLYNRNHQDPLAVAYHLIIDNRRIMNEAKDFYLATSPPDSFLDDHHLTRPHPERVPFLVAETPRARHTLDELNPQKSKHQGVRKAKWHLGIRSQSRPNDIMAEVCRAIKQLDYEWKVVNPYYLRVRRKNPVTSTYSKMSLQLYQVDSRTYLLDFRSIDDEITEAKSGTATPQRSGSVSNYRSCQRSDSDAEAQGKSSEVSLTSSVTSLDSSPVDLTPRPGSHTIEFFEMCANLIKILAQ

[19] = target: 5'-AMP-activated protein kinase catalytic subunit alpha-1 (Homo sapiens) (UniProt Q13131); details: at 1 µM
[20] = target: 5'-AMP-activated protein kinase catalytic subunit alpha-2 (Homo sapiens) (UniProt P54646); details: at 0.1 µM;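 note: mean inhibition measured on the AMPK complex of alpha2, beta1 and gamma1 subunits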
5'-AMP-activated protein kinase catalytic subunit alpha-2 (Homo sapiens), sequence (P54646 whole entry, looked up): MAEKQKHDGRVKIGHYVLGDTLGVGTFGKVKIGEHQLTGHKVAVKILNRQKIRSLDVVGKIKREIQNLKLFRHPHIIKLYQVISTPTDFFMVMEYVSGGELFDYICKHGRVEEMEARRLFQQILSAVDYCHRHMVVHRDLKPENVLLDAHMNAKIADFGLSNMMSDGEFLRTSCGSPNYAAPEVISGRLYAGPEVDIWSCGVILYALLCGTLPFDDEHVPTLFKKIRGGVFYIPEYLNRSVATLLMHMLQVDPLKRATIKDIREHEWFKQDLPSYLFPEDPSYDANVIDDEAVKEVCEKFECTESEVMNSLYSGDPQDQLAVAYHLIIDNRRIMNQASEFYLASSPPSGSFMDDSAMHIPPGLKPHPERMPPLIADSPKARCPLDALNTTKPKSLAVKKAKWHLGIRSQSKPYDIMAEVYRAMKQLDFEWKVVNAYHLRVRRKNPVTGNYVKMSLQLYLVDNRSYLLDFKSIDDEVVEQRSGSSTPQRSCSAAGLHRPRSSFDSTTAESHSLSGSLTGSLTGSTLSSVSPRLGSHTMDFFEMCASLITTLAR

Rho-associated protein kinase 1 (Homo sapiens), sequence (Q13464 2-1354 limits assumed): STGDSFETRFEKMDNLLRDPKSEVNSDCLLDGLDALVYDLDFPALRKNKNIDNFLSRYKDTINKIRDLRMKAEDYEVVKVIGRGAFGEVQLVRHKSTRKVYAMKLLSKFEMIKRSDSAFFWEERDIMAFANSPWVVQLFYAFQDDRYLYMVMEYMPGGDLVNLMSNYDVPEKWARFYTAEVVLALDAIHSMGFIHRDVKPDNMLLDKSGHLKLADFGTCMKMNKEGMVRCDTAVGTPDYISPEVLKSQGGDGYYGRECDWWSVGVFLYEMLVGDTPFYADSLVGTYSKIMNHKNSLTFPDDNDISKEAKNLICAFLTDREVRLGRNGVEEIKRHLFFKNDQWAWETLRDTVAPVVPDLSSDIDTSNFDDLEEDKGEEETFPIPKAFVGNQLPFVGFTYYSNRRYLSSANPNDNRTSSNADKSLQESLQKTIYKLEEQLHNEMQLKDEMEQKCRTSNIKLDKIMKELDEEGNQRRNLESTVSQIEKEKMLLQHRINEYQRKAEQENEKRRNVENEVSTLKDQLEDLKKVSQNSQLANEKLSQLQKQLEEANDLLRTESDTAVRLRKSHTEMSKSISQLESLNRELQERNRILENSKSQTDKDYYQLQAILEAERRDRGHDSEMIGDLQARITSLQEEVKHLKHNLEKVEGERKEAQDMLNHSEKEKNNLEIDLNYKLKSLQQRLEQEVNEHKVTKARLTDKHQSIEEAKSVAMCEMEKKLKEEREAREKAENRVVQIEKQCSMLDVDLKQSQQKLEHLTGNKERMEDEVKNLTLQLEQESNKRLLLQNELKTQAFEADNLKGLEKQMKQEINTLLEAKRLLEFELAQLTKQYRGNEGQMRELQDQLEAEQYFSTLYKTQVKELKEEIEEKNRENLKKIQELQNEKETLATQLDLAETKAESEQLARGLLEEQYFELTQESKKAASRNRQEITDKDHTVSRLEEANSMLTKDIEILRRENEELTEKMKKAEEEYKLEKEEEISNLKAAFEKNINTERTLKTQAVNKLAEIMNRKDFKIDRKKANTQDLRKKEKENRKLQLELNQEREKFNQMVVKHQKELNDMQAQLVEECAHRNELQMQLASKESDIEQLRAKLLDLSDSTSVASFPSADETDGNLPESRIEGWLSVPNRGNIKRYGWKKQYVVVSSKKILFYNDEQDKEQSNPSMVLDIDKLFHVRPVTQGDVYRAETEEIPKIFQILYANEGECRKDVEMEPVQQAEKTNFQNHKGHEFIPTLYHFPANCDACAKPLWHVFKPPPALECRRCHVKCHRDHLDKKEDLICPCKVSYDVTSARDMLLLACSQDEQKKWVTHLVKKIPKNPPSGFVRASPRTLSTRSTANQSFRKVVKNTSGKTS

| Compound | inhibition [1] [%] | inhibition [2] [%] | inhibition [3] [%] | inhibition [4] [%] | inhibition [5] [%] | inhibition [6] [%] | inhibition [7] [%] | inhibition [8] [%] | inhibition [9] [%] | inhibition [10] [%] | inhibition [11] [%] | inhibition [12] [%] | inhibition [13] [%] | inhibition [14] [%] | inhibition [15] [%] | inhibition [16] [%] | inhibition [17] [%] | inhibition [18] [%] | inhibition [19] [%] | inhibition [20] [%] |
| --- | --- | --- | --- | --- | --- | --- | --- | --- | --- | --- | --- | --- | --- | --- | --- | --- | --- | --- | --- | --- |
| COc1cccc(-n2ncc3c(N/N=C/c4cccc(F)c4)ncnc32)c1 | 2.09 | 1.84 | 2.56 | 1.59 | 1.07 | 2.2 | 2.55 | 2.85 | 3.5 | 1.48 | 3.07 | 1.3 | 2.87 | -1.45 | 0.6 | -0.55 | 0.75 | 2.52 | 5.15 | 4.7 |
| Nc1ncnc2occ(-c3ccc(NC(=O)Nc4cccc(C(F)(F)F)c4)cc3)c12 | 19 | 11.1 | 46.9 | 4.59 | 33.8 | 2.15 | 26.1 | 7.44 | 52.9 | -0.29 | 9.85 | 4.14 | 3.96 | 3.57 | 4.73 | 6.15 | 2.94 | 1.82 | 5.16 | 2.97 |
| CNC(=O)c1cncc(/C=C/c2c(Cl)cccc2Cl)c1 | 1.88 | 0.61 | 1.93 | 1.04 | 4.53 | 0.14 | 1.94 | 1.97 | 2.54 | 0.73 | 1.63 | -0.87 | -0.45 | 0.49 | 0.48 | 1.43 | 2.18 | 2.85 | 3.59 | 6.15 |
| O=C1NC(=O)C(N2CCc3ccccc32)=C1c1ccc(Cl)cc1 | 2.06 | 2.69 | 1.72 | 1.94 | 0.4 | 2.23 | 1.24 | 2.52 | 2.25 | 2.11 | 1.19 | 2.14 | 2.97 | 2.07 | 1.86 | 3.22 | 3 | 0.74 | 4.36 | 4.52 |
| Nc1nc(-c2ccccn2)c(-c2ccc3ncccc3n2)s1 | 2.15 | 2.83 | 6.38 | 1.17 | 3.4 | 0.06 | 1.07 | 1.71 | 1.96 | 0.91 | 0.55 | 4.14 | 2.85 | 0.04 | 1.55 | 2.89 | 1.48 | 0.55 | 2.96 |  |
| COC(=O)Nc1nc2cc(Oc3ccc(NC(=O)Nc4cccc(C(=O)O)c4)cc3)ccc2[nH]1 | 1.55 | 2.14 | 5.7 | 1.21 | 2.55 | 1.11 | 1.31 | 0.86 | 2 | 0.08 | 1.45 | 1.3 | 1.96 | 1.67 | 1.89 | -2.29 | 2.6 | 1.04 | 4.37 | -4.37 |
| Fc1cccc(COc2ccc(Nc3ncnc4cc(-c5ccc[nH]5)sc34)cc2Cl)c1 | 1.71 | 1.64 | 2.17 | 2.06 | 0.75 | 2.4 | 2.56 | 1.77 | 2.41 | 1.15 | 2.27 | 1.92 | 3.96 | -0.18 | 5.58 | 0.1 | 4.46 | 1.8 | 0.98 | 3.81 |
